D1 antagonist = Antagonist of Human D 1 Dopamine Receptor: qHTS. D(1A) dopamine receptor (Homo sapiens), P21728. actives 3.2% (n = 360,000). AID 504652, 2011. HEK293 TREx D1 cells, calcium flux, dopamine EC80; stronger effect = lower value. activity change, negative = inhibition, % at 10 µM; in the data active = activity change below about -30%
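Calcium flux readout: force-coupled, inducible Hek293 Trex D1 line, cells induced overnight at 30 C with tetracycline, dye-loaded 30–90 min at RT. Antagonism scored against EC80 dopamine challenge given 180 s after compound.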
TRHR ag = qHTS for Small Molecule Agonists and Allosteric Enhancers of Human TRH Receptor: Primary Screen for Agonists; Thyrotropin-releasing hormone receptor (Homo sapiens), P34981; TRHR cells, calcium flux fluo-8, FDSS agonist mode; activation, % at 2 µM; actives 0.18% (n = 360,000)
Target sequence (P34981 whole entry, looked up): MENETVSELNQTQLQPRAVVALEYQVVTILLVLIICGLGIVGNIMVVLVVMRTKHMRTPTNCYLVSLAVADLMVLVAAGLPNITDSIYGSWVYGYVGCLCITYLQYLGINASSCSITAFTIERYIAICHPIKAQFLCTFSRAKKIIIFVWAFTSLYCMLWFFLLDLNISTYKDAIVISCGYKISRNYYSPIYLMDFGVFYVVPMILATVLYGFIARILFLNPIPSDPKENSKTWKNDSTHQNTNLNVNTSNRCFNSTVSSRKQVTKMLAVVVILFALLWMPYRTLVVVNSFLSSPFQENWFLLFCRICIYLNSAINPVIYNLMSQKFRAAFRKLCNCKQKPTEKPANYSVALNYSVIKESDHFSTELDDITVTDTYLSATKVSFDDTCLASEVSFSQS
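TRHR-expressing cells loaded with fluo-8 calcium dye; 23 nL library compound pin-transferred, kinetic FDSS fluorescence (Ex 480/Em 530) recorded about 180 s for agonist-induced calcium release, before a 10 nM TRH EC20 addition for potentiator mode.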
Epigenetic derep = Quantitative High-Throughput Screen for Regulators of Epigenetic Control; murine LDR cells, GFP reporter derepression, 30 h; Potency, µM (doses to about 53.9 µM), most hits filed as activators; actives 0.2% (n = 280,000); AID 1865, 2009; active = well fitted activation curve with a large enough effect; note: nearly all actives have a fitted effect of over 60% in size
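Murine LDR cells carrying a silenced, genomically integrated CMV-driven GFP reporter were exposed to compound for 30 hours at 37 C. After PBS washes, GFP-positive cells (20–120 um objects) were counted by laser-scanning microplate cytometry.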
TRHR PAM = qHTS for Small Molecule Agonists and Allosteric Enhancers of Human TRH Receptor: Primary Screen for Enhancers. Thyrotropin-releasing hormone receptor (Homo sapiens), P34981. TRHR cells, fluo-8 calcium fluorescence, EC20 TRH enhancement. enhancement, % at 2 µM. actives 0.66% (n = 360,000). AID 493056, 2011; in the data active = enhancement above about 30%
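TRHR-expressing cells loaded with fluo-8 calcium dye were read kinetically (ex 480/em 530) during compound addition, then stimulated with an EC20 of TRH (10 nM final). Enhancement of the Gq-mediated intracellular calcium response was scored.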
D1 PAM = Potentiators of Human D1 Dopamine Receptor: qHTS | AID 504651, 2011 | HEK293 TREx D1 cells, calcium flux, dopamine EC20 potentiation | potentiation, % at 10 µM | D(1A) dopamine receptor (Homo sapiens), P21728 | actives 0.036% (n = 360,000); in the data active = potentiation above about 30%
D1 agonist = Allosteric Agonists of the Human D1 Dopamine Receptor: qHTS | D(1A) dopamine receptor (Homo sapiens), P21728 | HEK293 T-REx D1 cells, calcium flux, agonist mode | activation, % at 2 µM | actives 1% (n = 360,000)
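Agonism was scored from calcium flux recorded over 180 s (1 read/s) after pintool compound addition, following a 10-cycle baseline. Cells were inducible force-coupled HEK293 TREx D1, plated overnight at 30 C and loaded with no-wash calcium dye.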
Large screens that a line does not name were inactive; ! = a repeat was not active. Only some compounds are listed: those with a hit (about 4.6% of all), similar ones and a draw of the others. Cut-off read from the data, not from the text of the source, unless noted: active = activation above about 30%; inactive = the rest.

CCOC(=O)N1CCN(C(=O)Cc2c(C(=O)O)n(C)c3ccccc23)CC1	none
CCC(Sc1nc2cc(OC)c(OC)cc2c(=O)n1CCc1ccc(OC)c(OC)c1)C(=O)NCCOC (centres undefined)	D1 antagonist -30
CS(=O)(=O)c1ncc(Cl)c(C(=O)Nc2ccc(OC(F)F)cc2)n1	D1 antagonist -38.4 (no result: Epigenetic derep)
COC(=O)c1c(NC(=O)CN2C(=O)C(=O)N(C(C)C)C2=O)sc(C)c1C	D1 antagonist -37.1 (no result: Epigenetic derep)
C=CCN1C(=O)/C(=C\C=C2\N(C)c3ccccc3C2(C)C)SC1=S	Epigenetic derep 5µM, D1 agonist 85
COC(=O)c1cc(CNC(=O)c2ccccc2Cl)ccc1OC	D1 antagonist -30
O=c1cc(/N=C/c2coc3c(ccc4ccccc43)c2=O)[nH]c(=S)[nH]1	D1 antagonist -31
Cc1nn(CC(=O)Nc2ccc(C(C)C)cc2)c(=O)c2c(C)n(-c3ccc(Cl)cc3)nc12	Epigenetic derep inconclusive
O=C(Nc1ccc([N+](=O)[O-])cc1)Nc1cnccn1	D1 antagonist -32 (no result: Epigenetic derep)
Nc1c[n+](N2CCOCC2)no1	none (no result: D1 antagonist, TRHR ag, TRHR PAM, D1 PAM, D1 agonist)
O=S(=O)(c1cccc(-c2cn3ccccc3n2)c1)N1CCCCC1	D1 antagonist -46.6 (no result: Epigenetic derep)
O=C(COc1ccc([N+](=O)[O-])cc1Cl)NCC1CCCO1 (centres undefined)	D1 antagonist -38.6
Cc1cccc(NC(=O)CCN2CCCC(C)C2)c1 (centres undefined)	D1 antagonist -72 (no result: Epigenetic derep)
COc1ccc(-n2nc(C(=O)O)c3csc(N)c3c2=O)cc1	none (no result: Epigenetic derep)
O=C(c1ccccc1)c1ccc(O)cc1O	D1 agonist 60
COc1ccc(N2C(=O)CSC23C(=O)N(CC(=O)Nc2ccccc2F)c2ccccc23)cc1 (centres undefined)	none
C/C(N[C@@H]1CSCC1O)=C1/C(=O)CC2[C@@H]1C2(C)C (some centres undefined)	none (no result: D1 antagonist, TRHR ag, TRHR PAM, D1 PAM, D1 agonist)
COc1cccc(C(=O)CC2(O)C(=O)Nc3ccc(Cl)cc32)c1 (centres undefined)	none
CC(=O)c1ccc(S(=O)(=O)N2CCN(C(=O)c3ccc(-n4cncn4)c([N+](=O)[O-])c3)CC2)cc1	D1 antagonist -50 (no result: Epigenetic derep)
COc1cccc(-c2ccc3c(N)c(C(=O)Nc4ccccc4C)sc3n2)c1	none
Cc1cccc(C)c1NC(=O)c1sc(-n2nc(C)c(Cc3ccccc3)c2C)nc1C	none
CCn1c(=O)c([N+](=O)[O-])c(NCCc2ccccc2)c2ccccc21	D1 antagonist -52
O=C(NCc1ccco1)c1cnc2n(c1=O)CCS2	none
CN1C(=O)c2cccc3c(S(=O)(=O)N4CCCC4C(=O)O)ccc1c23 (centres undefined)	D1 antagonist -37.6 (no result: Epigenetic derep)
Cc1ccc(OCC(=O)Nc2ccc(N3CCCC3)cc2)cc1C	none
COc1ccc(CNc2ccc(Br)cc2)cc1	none
O=P(c1ccccc1)(c1ccccc1)c1nc(-c2ccccc2)oc1N1CCOCC1	none
CCOc1ccc(CCNC(=O)NCc2noc3ccc(C)cc23)cc1	none
CCOC(=O)C1=C(C)NC(=O)CC1c1ccccc1 (centres undefined)	TRHR PAM 40
NC(=O)c1ccc(N2CCN(c3ccccc3F)CC2)c([N+](=O)[O-])c1	none
Cc1ccccc1OCC(=O)N/N=C/c1ccc([N+](=O)[O-])o1	none
C/C(=N\N=C(N)N)c1cccc(Cl)c1	D1 antagonist -47.3
COc1ccccc1C(=O)NNC(=S)NC(=O)c1cc(OC)c(OC)c(OC)c1	none
CCOc1ccc(N(C)c2ccc(/C=C3/SC(=S)NC3=O)cc2)cc1	D1 agonist 133.4 (no result: Epigenetic derep)
O=c1c2oc3ccccc3c2n(Cc2cccc(C(F)(F)F)c2)c(=O)n1Cc1ccc2c(c1)OCO2	none
CN1CCC(OC(c2ccccc2)c2ccccc2)CC1	D1 antagonist -37
Cc1ccc(CN2C(=O)c3ccccc3Sc3ccc(C(=O)NCCCN4CCOCC4)cc32)cc1	D1 agonist 43!
COCC(=O)Nc1nnc(-c2ccc(C(C)(C)C)cc2)s1	D1 agonist 34.1
O=C(Nc1nc2c(s1)CN(Cc1ccccc1)CC2)C1CCC1	none
CCC(C(=O)Nc1ccc(C(C)=O)cc1)n1cnc2nc3c(cc2c1=O)CCCC3 (centres undefined)	none
Fc1ccc(-c2n[nH]c(=S)n2Cc2ccccc2)cc1	none (no result: Epigenetic derep)
Cc1ccc(C(=O)NCc2ccc3c(c2)CCO3)cc1C	D1 antagonist -48
CCOC(=O)c1ccccc1NC(=O)CN(c1ccc(OCC)cc1)S(C)(=O)=O	TRHR PAM 35
COc1ccc(O)c(C(=O)c2cnc3onc(C)c3c2)c1	D1 antagonist -39.3
CCOC(=O)c1cc(S(=O)(=O)Nc2cc(C)c(Cl)cc2OC)[nH]n1	none
CSCCC(NC(=O)c1ccc(Cl)cc1)C(=O)OCC(=O)Nc1ccc(C#N)cc1 (centres undefined)	D1 antagonist -39.9
CC/C(=N\NC(=O)c1ccncc1)C12CC3CC(CC(C3)C1)C2	none
CCOC(=O)N1CCN(C(=O)c2c[nH]c3ccc(S(=O)(=O)N(C)c4ccc(F)cc4)cc3c2=O)CC1	none (no result: Epigenetic derep)
CS(=O)(=O)N1CCN=C1SCc1ccccc1	TRHR PAM 32 (no result: Epigenetic derep)
Cc1ccc(CN2C(=O)c3oc4ccc(C)cc4c(=O)c3C2c2ccc(O)cc2)cc1 (centres undefined)	none
Cc1nc2cc(CO)ccc2n1C	none
Cc1ccc(COc2ccc(-c3cc(C(F)(F)F)n4nc(C)cc4n3)cc2)cc1	none
O=S(=O)(CCc1ccccc1)c1nnnn1C1CCCCC1	none (no result: D1 antagonist, TRHR ag, TRHR PAM, D1 PAM, D1 agonist)

Screening data: PubChem BioAssay, National Center for Advancing Translational Sciences (NCATS)
